# According to paper PMC5540273 (PLoS ONE, 2017):
# System: KIT-autoinhibited
# Settings: concentration: 1 μM, replicates: in singlicate; n = 1
# 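Also: KINOMEscan kinase panel screen.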
row,Structure (SMILES),%Inh [%]
1,COc1cccc(NC(=O)Nc2ccc(C)c(-c3ccc(C(=O)Nc4ccncc4)cc3)c2)c1 [GSK1398474],0
2,CS(=O)(=O)Cc1ccc(Nc2nccc(-c3c(-c4cccc(NC(=O)C5CCCCC5)c4)nn4ncccc34)n2)cc1 [GSK350559],14
3,COc1ccc(Nc2nccc(-c3ccc(NC(=O)c4cc5cc(F)ccc5[nH]4)cc3)n2)cc1 [GSK1229496],0
4,Cc1cccc2c(-c3ccncn3)c(-c3ccc(F)cc3)nn12 [GW515532],0
5,NS(=O)(=O)c1cccc(N/C=C2\C(=O)Nc3ccc(S(=O)(=O)Cc4c(Cl)cccc4Cl)cc32)c1 [GSK398099],0
6,O=C(Nc1n[nH]c2nc(-c3ccco3)c(Br)cc12)C1CCN(Cc2ccccc2)C1.O=C(O)[C@H](O)[C@@H](O)C(=O)O (stereo not drawn) [SB-742034],7
7,COc1ccc(-c2coc3ccc(-c4nnc(C)o4)cc23)cc1,0
8,O=c1cc(N2CCOCC2)nc2n(Cc3ccccc3F)ccn12 [GSK2297428],0
9,COC(=O)c1cccc(NC(=O)NC2CCN(c3ccnc(Nc4ccc(F)cc4)n3)C2)c1 (stereo not drawn) [GSK1379725],0
10,Cc1c(Cn2c(C)c(C)n3c(=O)cc(N4CCOCC4)nc23)cccc1C(F)(F)F [GSK2328680],0
11,CNC(=O)c1ccc(C)c(-n2c(C)cc(OCc3ccc(F)cc3F)c(Br)c2=O)c1,0
12,COc1ccc(Nc2nccc(N3CCC(NC(=O)c4cc5ccccc5s4)C3)n2)cc1 (stereo not drawn) [GSK1379738],0
13,CC(=O)c1cccc(NC(=O)NC2CCN(c3ccnc(Nc4ccc(F)cc4)n3)C2)c1 (stereo not drawn) [GSK1379710],4
14,O=C1NC(=O)C(c2ccc(Cl)cc2)=C1Nc1cccc(Cl)c1 [SB-317651],15
15,Cc1ccc(NC(=O)Nc2ccccc2F)cc1-c1ccc(C(=O)Nc2ccncc2)cc1 [GSK1398477],5
16,Cc1ccc(NC(=O)c2ccc(Cl)cc2)cc1-c1ccc(C(=O)Nc2ccncc2)cc1 [GSK1398467],0
17,Cc1ccccc1-c1cc(-c2c[nH]nc2-c2ccccn2)ccn1 [GW680061],0
18,CC[C@@H]1CO[C@H](C(=O)Nc2ccccc2)CN1c1cc(-c2ccc3c(N)n[nH]c3c2)nc(NC)n1 [GSK2376236],0

row,Structure (SMILES),%Inh [%]
1,COc1ccc(CSc2nnc(-c3ccc4ncsc4c3)o2)cc1C(F)(F)F,0
2,Cc1ccc(-c2nc(Nc3ccncc3)c3ccccc3n2)s1 [GSK189015],0
3,Cc1ccccc1Cn1ccn2c(=O)cc(N3CCOCC3)nc12 [GSK2269905],1
4,CS(=O)(=O)CCNCc1nc(-c2ccc3ncnc(Nc4ccc5c(cnn5Cc5ccccc5)c4)c3c2)cs1.Cl.Cl [GW569716],0
5,Cc1nccc(-c2c(-c3ccc(F)cc3)ncn2CCCN2CCOCC2)n1.Cl [SB-282975],9
6,Cn1cncc1C(=O)NC1CCN(c2ccnc(Nc3ccc(F)cc3)n2)C1 (stereo not drawn) [GSK1379717],0
7,CN1c2ccc(-c3ccc(C(N)=O)cc3)cc2-c2[nH]ncc2S1(=O)=O,20
8,CC(C)c1cc(-c2ccc3c(N)n[nH]c3c2)nc(N)n1 [GSK2250882],0
9,O=C(Nc1n[nH]c2nc(-c3cccs3)c(Br)cc12)C1CC1 [SB-735297],0
10,Cc1ccc(NC(=O)Nc2ccc(Cl)cc2)cc1-c1ccc(C(=O)Nc2ccncc2)cc1 [GSK1398472],4
11,Fc1ccc(-c2nn3cccc(F)c3c2-c2ccncc2)cc1 [GW475620],0
12,CC(C)c1ccc(O)cc1Nc1ccnc2ccc(C(F)(F)F)cc12 [GW482059],0
13,Fc1ccc(-c2nc3n(c2-c2ccncc2)CCS3)cc1 [GI98581],0
14,O=C(Nc1n[nH]c2cc(-c3ccsc3)ccc12)C1CC1 [SB-732932],0
15,Cc1cnc(N)c(/C=C/c2cncc(C(=O)NCCc3ccc(Cl)cc3Cl)c2)c1.Cl [GSK190937],0
16,CC(=O)c1c(C)c2cnc(Nc3ccc(N4CCNCC4)cn3)nc2n(C2CCCC2)c1=O,0
17,COc1ccc2cc(-c3nc(-c4ccccc4C(C)C)[nH]c3-c3ccncc3)ccc2c1 [SB-660566],0
18,CCc1ccc(-c2ccc3c(c2)-c2n[nH]cc2S(=O)(=O)N3C)cc1,0
